From PubChem BioAssay (Tox21) come the findings set out here.

Molecules are shown by their SMILES. Results filed as inconclusive are left out. A number with no mark means an inactive call. Activity calls are given as the source filed them. Unless noted, calls follow the shape of the dose curve; as a rule, active = well fitted curve in the direction sought with a large enough effect in the repeat runs; inconclusive = weak or mixed curves; inactive = no such curve, though single readings can be large; an effect the other way counts as inactive or inconclusive.

The subject of assay [1] is thyroid hormone receptor (rat, GH3 cells). The experiment in a line: qHTS assay to identify small molecule agonists of the thyroid receptor (TR) signaling pathway (AID 743066; calls by dose curve; also: % is scaled to controls: 0 for no effect and ±100 for the full control effect). Background: Quantitative high-throughput screening tests each substance at several concentrations.
A short description of assay [2]: qHTS assay to identify small molecule antagonists of the estrogen receptor alpha (ER-alpha) signaling pathway - cell viability counter screen (AID 743074; calls by dose curve;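 also: HEK293 cells carrying ER-alpha-UAS-bla reporter stimulated with 17beta-estradiol; % is scaled to controls: 0 for no effect and ±100 for the full control effect; nearly all actives have a fitted effect of over 45% in size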).
The target in assay [3] is Estrogen receptor (Homo sapiens) (UniProt P03372). The assay is described as follows: qHTS assay to identify small molecule agonists of the estrogen receptor alpha (ER-alpha) signaling pathway (AID 743075; calls by dose curve;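 also: HEK293 GripTite cells with ER-alpha and UAS-driven beta-lactamase reporter; % is scaled to controls: 0 for no effect and ±100 for the full control effect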).
Estrogen receptor (Homo sapiens), sequence (P03372 whole entry, looked up): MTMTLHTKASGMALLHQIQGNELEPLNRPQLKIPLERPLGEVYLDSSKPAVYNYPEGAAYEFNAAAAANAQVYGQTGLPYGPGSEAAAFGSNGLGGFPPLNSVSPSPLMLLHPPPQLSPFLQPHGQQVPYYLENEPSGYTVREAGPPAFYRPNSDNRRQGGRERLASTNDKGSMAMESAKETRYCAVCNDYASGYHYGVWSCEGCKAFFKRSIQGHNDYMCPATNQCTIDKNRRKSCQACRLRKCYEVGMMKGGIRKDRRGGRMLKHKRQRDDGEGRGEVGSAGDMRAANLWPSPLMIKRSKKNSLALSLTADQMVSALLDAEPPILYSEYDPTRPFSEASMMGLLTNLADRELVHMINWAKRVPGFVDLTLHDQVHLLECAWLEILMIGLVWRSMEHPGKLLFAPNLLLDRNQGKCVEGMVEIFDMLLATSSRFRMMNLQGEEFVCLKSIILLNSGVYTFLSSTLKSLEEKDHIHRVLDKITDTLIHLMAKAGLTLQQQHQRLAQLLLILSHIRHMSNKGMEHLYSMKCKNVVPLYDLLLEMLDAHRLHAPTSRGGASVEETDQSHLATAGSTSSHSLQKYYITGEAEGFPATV
A short description of assay [4]: qHTS assay to identify small molecule antagonists of the estrogen receptor alpha (ER-alpha) signaling pathway using the BG1 cell line (AID 743080; calls by dose curve;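 also: BG1 cells stimulated with 17beta-estradiol alongside compound; series mostly up to about 70 µM; % is scaled to controls: 0 for no effect and ±100 for the full control effect; nearly all actives have a fitted effect of over 25% in size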). In outline: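 BG1-Luc-4E2 cells (endogenous full-length ER-alpha, stable 4×ERE-luciferase) were starved 5 days in phenol-red-free medium with 10% charcoal-stripped FBS, plated 24 h, then given compound plus 17beta-estradiol for 21.5 h at 37 C; ONE-Glo luminescence read after 30 min.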

Assay [5] in a line: qHTS assay to identify small molecule antagonists of the estrogen receptor alpha (ER-alpha) signaling pathway using the BG1 cell line - cell viability counter screen (AID 743081).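 Also: compound given together with 17beta-estradiol as the ER stimulus; series mostly up to about 70 µM; % is scaled to controls: 0 for no effect and ±100 for the full control effect; nearly all actives have a fitted effect of over 45% in size.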
For the next assay, the target named is Aromatase (Homo sapiens) (UniProt P11511). The assay is described as follows: qHTS assay to identify aromatase inhibitors (AID 743083). Also: series mostly up to about 70 µM; % is scaled to controls: 0 for no effect and ±100 for the full control effect; nearly all actives have a fitted effect of over 55% in size.
Aromatase (Homo sapiens), sequence (P11511 whole entry, looked up): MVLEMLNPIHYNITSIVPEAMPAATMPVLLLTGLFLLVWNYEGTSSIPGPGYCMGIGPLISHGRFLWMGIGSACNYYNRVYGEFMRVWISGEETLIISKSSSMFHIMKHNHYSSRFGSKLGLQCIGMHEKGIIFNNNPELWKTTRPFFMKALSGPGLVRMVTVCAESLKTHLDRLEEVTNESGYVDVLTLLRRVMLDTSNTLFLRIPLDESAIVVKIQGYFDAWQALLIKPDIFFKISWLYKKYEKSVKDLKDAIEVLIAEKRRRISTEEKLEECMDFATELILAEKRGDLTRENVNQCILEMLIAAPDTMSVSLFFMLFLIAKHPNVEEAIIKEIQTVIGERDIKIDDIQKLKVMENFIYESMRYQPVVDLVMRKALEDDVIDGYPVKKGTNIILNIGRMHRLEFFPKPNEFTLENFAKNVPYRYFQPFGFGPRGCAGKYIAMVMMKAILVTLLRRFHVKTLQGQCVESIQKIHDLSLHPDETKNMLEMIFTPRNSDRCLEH
Assay [6] is described as follows: qHTS assay to identify aromatase inhibitors - cell viability counter screen (AID 743084).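 Also: cells stimulated with testosterone during compound exposure; % is scaled to controls: 0 for no effect and ±100 for the full control effect; nearly all actives have a fitted effect of over 55% in size.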
Assay [7] has as its target Aryl hydrocarbon receptor (Homo sapiens) (UniProt P35869). The assay is described as follows: qHTS assay to identify small molecule that activate the aryl hydrocarbon receptor (AhR) signaling pathway (AID 743085).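 Also: HG2L7.5c1 human HepG2 liver cells with stably integrated DRE-driven firefly reporter; series mostly up to about 70 µM; % is scaled to controls: 0 for no effect and ±100 for the full control effect; nearly all actives have a fitted effect of over 15% in size.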 The procedure, abridged:
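AhR agonist activity is inferred from enhanced light output of a DRE-controlled firefly luciferase reporter in HepG2 cells, measured with ONE-Glo following 24 h treatment at 37C.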

The nature of assay [8]: qHTS assay to identify small molecule that activate the aryl hydrocarbon receptor (AhR) signaling pathway - cell viability counter screen (AID 743086).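 Also: HepG2 liver cells carrying the AhR DRE luciferase reporter; series mostly up to about 70 µM; % is scaled to controls: 0 for no effect and ±100 for the full control effect; nearly all actives have a fitted effect of over 45% in size.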 The procedure, abridged: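 HepG2-AhR-luc (HG2L7.5c1) cells, 4000/well, were preincubated 5 h at 37C, exposed to compound in qHTS format for 24 hr at 37C, then given CellTiter-Fluor for 30 min; viability was read as fluorescence in the reporter wells.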

Assay [9] concerns the target Peroxisome proliferator-activated receptor gamma (Homo sapiens) (UniProt P37231). The assay is described as follows: qHTS assay to identify small molecule agonists of the peroxisome proliferator-activated receptor gamma (PPARg) signaling pathway (AID 743094; active = well fitted activation curve with a large enough effect in the signal ratio in the repeat runs, not every such curve was filed as active; the % refers to the signal ratio; also: % is scaled to controls: 0 for no effect and ±100 for the full control effect). In outline: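 Following 5 h plating at 37C, PPARg-bla HEK293H cells receive compound or DMSO for 17 h; fluorescence intensity is recorded after LiveBLAzer B/G loading for 1 h at room temperature.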

Assay [10] can be described thus: qHTS assay to identify small molecule antagonists of the peroxisome proliferator-activated receptor gamma (PPARg) signaling pathway - cell viability counter screen (AID 743194). Also: % is scaled to controls: 0 for no effect and ±100 for the full control effect; nearly all actives have a fitted effect of over 55% in size. The procedure, abridged: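 PPARg-UAS-bla HEK293H cells were plated, rested 5 h at 37 C, then treated with compounds plus rosiglitazone (50 nM final) for 17 h at 37 C; viability was then read by CellTiter-Glo luminescence after 30 min at room temperature.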

A short description of assay [11]: qHTS assay for small molecule agonists of the antioxidant response element (ARE) signaling pathway (AID 743202; active = well fitted activation curve with a large enough effect in the signal ratio in the repeat runs, not every such curve was filed as active; the % refers to the signal ratio; also: potency is read from the fitted curve at half-maximal effect). In outline:
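Compounds delivered in DMSO to ARE-bla HepG2 cells (2,000 cells/well, pre-incubated 5 h) and left 16 h at 37 C. LiveBLAzer B/G FRET substrate then added for 2 h at RT before fluorescence reading.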

A short description of assay [12]: qHTS assay for small molecule agonists of the antioxidant response element (ARE) signaling pathway - cell viability counter screen (AID 743203; calls by dose curve; also: % is scaled to controls: 0 for no effect and ±100 for the full control effect; nearly all actives have a fitted effect of over 55% in size). In outline: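 Compounds in DMSO were pinned onto ARE-bla HepG2 cells plated 5 hrs earlier at 2,000 cells/well. Sixteen hours later at 37C/5% CO2, CellTiter-Glo was added and luminescence measured after 30 min at room temperature.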

Assay [13] can be described thus: qHTS assay for small molecule activators of the heat shock response signaling pathway - cell viability counter screen (AID 743209). Also: % is scaled to controls: 0 for no effect and ±100 for the full control effect; nearly all actives have a fitted effect of over 50% in size. The procedure, abridged: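 Counter screen for cytotoxicity in HeLa HSE-bla reporter cells. Treatment was 5 h at 37 C; viability was detected by luminescent ATP assay (CellTiter-Glo) in the same wells as the beta-lactamase read.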
A short description of assay [14]: qHTS assay for small molecule activators of the heat shock response signaling pathway (AID 743210; active = well fitted activation curve with a large enough effect in the signal ratio in the repeat runs, with a control signal flat, not every such curve was filed as active; the % refers to the signal ratio;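 also: HeLa cells with beta-lactamase reporter driven by heat shock elements; series mostly up to about 63 µM; % is scaled to controls: 0 for no effect and ±100 for the full control effect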). In outline:
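Reporter gene assay: HeLa cells stably bearing an HSE-bla construct, compound treatment 5 h at 37 C, LiveBLAzer substrate 2.5 h at RT, fluorescence intensity.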

The nature of assay [15]: qHTS assay to identify small molecule agonists of the peroxisome proliferator-activated receptor delta (PPARd) signaling pathway - cell viability counter screen (AID 743211). The procedure, abridged: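 qHTS cell viability: PPARd-bla HEK293H; 17 h cpd, 37C; CellTiter-Glo, luminescence at 30 min RT.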
Assay [16] addresses Peroxisome proliferator-activated receptor gamma (Homo sapiens) (UniProt P37231). The experiment in a line: qHTS assay to identify small molecule antagonists of the peroxisome proliferator-activated receptor gamma (PPARg) signaling pathway (AID 743191; calls by dose curve; also: series mostly up to about 63 µM; % is scaled to controls: 0 for no effect and ±100 for the full control effect; nearly all actives have a fitted effect of over 30% in size). In outline: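 GeneBLAzer PPARg UAS-bla HEK293H cells carrying a UAS-driven beta-lactamase reporter were plated at 3000 cells/well, preincubated 5 h at 37C, then given compound for 17 h at 37C; LiveBLAzer B/G FRET substrate was read after 1 h at room temperature.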

Assay [17] in a line: qHTS assay to identify small molecule antagonists of the thyroid receptor (TR) signaling pathway (AID 743065). The procedure, abridged:
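GH3.TRE-Luc rat pituitary cells carrying two TR response elements driving luciferase were plated for 4 h, given compound plus 1 nM T3 (final), and incubated 23.5 h at 37 C. ONE-Glo luminescence measured reporter inhibition; CellTiter-Fluor fluorescence tracked cytotoxicity.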

The target in assay [18] is Estrogen receptor (Homo sapiens) (UniProt P03372). The experiment in a line: qHTS assay to identify small molecule agonists of the estrogen receptor alpha (ER-alpha) signaling pathway using the BG1 cell line (AID 743079). Also: potency is read from the fitted curve at half-maximal effect; nearly all actives have a fitted effect of over 20% in size.

Aryl hydrocarbon receptor (Homo sapiens), sequence (P35869 whole entry, looked up): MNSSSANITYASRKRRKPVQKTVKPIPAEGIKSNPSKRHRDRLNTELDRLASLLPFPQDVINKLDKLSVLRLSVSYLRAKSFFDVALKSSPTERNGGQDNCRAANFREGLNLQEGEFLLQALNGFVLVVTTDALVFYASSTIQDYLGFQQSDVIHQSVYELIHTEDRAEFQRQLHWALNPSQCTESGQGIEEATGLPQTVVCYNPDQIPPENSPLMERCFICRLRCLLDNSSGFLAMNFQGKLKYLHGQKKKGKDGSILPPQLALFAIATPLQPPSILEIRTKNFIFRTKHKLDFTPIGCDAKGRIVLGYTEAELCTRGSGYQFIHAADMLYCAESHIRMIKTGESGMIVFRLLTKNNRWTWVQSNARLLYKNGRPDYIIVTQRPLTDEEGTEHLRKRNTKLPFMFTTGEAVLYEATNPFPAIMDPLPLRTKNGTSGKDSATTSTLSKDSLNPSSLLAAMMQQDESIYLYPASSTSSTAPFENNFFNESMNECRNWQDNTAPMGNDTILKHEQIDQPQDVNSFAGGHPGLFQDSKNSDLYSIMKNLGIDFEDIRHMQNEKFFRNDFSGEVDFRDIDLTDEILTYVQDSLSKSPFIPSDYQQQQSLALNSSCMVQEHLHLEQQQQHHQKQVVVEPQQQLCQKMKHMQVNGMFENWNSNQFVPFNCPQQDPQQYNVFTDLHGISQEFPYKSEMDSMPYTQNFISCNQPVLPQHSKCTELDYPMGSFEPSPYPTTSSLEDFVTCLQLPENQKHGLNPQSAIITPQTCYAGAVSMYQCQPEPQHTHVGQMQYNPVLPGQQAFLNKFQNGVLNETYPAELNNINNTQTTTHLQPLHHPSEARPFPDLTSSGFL
Peroxisome proliferator-activated receptor gamma (Homo sapiens), sequence (P37231 whole entry, looked up): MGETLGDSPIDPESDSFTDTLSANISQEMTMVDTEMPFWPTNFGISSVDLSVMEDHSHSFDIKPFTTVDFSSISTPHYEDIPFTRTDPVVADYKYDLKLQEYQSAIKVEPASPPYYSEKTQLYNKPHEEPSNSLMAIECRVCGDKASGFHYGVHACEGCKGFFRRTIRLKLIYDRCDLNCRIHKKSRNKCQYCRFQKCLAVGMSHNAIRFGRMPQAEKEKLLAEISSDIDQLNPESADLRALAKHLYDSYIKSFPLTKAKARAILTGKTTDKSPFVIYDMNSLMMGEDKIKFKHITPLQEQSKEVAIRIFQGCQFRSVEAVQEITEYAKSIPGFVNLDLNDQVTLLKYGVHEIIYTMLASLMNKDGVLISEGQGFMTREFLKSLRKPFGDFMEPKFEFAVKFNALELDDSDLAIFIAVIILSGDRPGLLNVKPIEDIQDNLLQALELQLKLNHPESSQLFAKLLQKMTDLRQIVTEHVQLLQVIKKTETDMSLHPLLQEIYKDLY

With `C[C@]12CCC(=O)C=C1CC[C@@H]1[C@@H]2CC[C@@]2(C)[C@H]1CC[C@]2(O)C(=O)CO`, the call in assay [1], in [3], in [4], in assay [8] and in [13] was inactive. The Potency result (in [2]; in assay [5]; with Aromatase (Homo sapiens); in assay [6]; in [7]; in [9]) was “inactive” in each case. Moreover, the Potency result in assay [10], in assay [11], in [12], in assay [14] and in assay [15] was “inactive” each time.
In the case of `NC(Cc1ccc(F)cc1)C(=O)O` (stereo unspecified), the activation in assay [1] was -5.43% [at 8.08 µM]; in [9], 0.33% [at 7.08 µM]; in [11] it was -7.28% [at 8.36 µM]. The activity, negative = cytotoxicity in assay [2] was -20% [at 6.72 µM]. The activity change, negative = cytotoxicity in assay [5] is -2.97% [at 8.47 µM]; in assay [6], -2.35% [at 8.47 µM]; in assay [10], -1.09% [at 5.95 µM]; in assay [13], -7.91% [at 5.95 µM]; in [15], -0.221% [at 5.95 µM]. Also, the activity, negative = inhibition in the assay with Aromatase (Homo sapiens) is -6.6% [at 8.47 µM]. The viability change, negative = cytotoxic was 2.78% [at 8.47 µM] in assay [8] and -1.52% [at 8.36 µM] in [12]. For the same compound, in assay [16], the ratio activity, negative = inhibition was 6.5% [at 5.95 µM].
For the compound `O=CCCc1ccccc1`, the Potency result (in [17]; in assay [5]; with Aromatase (Homo sapiens); in assay [6]; in assay [7]; in [10]) was “inactive” throughout. Besides, the Potency result in assay [11], in assay [12], in assay [14] and in assay [15] was “inactive” throughout. The result in assay [1], in [8] and in [13] was inactive.
On to `CCCCCCCCCCCCCCCCOP(=O)([O-])OCC[N+](C)(C)C`, for which the Potency result (in [2]; in assay [5]; in the assay with Aromatase (Homo sapiens); in [6]; in assay [7]; in assay [9]) was “inactive” each time. For the same compound, the Potency result in [11], in assay [12] and in assay [15] was “inactive” in each case. Besides, in assay [8], the compound was called inactive.
Consider `CCCOc1ccc2c(c1)CC[C@@H]1[C@@H]2CC[C@]2(C)C(OC)CC[C@@H]12` (stereo partly specified), for which the Potency result in assay [10], in [12] and in [14] was “inactive” in each case. In addition, the compound was called inactive in assay [13].
On to `C/C(=N\O)[C@@H](C)NCC(C)(C)CN[C@H](C)/C(C)=N/O`, for which the Potency entry in assay [16], in [10], in [11], in assay [12], in [14] and in assay [15] was “inactive” in each case. Besides, the compound was called inactive in assay [13].
Take `CC(=O)O[C@H]1CC[C@@]2(C)C(=CC[C@@H]3[C@@H]2CC[C@]2(C)C(C(C)=O)=CC[C@@H]32)C1`: the Potency entry in assay [16], in assay [10], in [12], in [14] and in assay [15] was “inactive” each time. Moreover, in assay [11], the Potency is 23.7 µM (active). Moreover, the call in assay [13] was inactive.
As for `O=C1CCC(C2CCCCC2)CC1`, the result in assay [1], in assay [8] and in assay [13] was inactive. In addition, the Potency result (in [5]; with Aromatase (Homo sapiens); in assay [6]; in assay [7]; in [9]; in [12]) was “inactive” each time. Further, the Potency result in assay [14] and in [15] was “inactive” in each case.
On to `CN1CCN(N)CC1`, for which the Potency result in assay [16], in assay [10], in [11], in assay [12], in assay [14] and in [15] was “inactive” in each case. Also, in assay [13], the compound was classed as inactive.
Turning to `CCCC(CCC)(C(=O)OCC)C(=O)OCC`, the Potency result in [10], in assay [11], in assay [12], in assay [14] and in assay [15] was “inactive” each time.
As for `OCc1c2ccccc2cc2ccccc12`, the Potency entry (in [2]; in assay [5]; with Aromatase (Homo sapiens); in [6]; in assay [9]; in [10]) was “inactive” each time. For the same compound, the Potency entry in assay [12], in [14] and in assay [15] was “inactive” each time. Also, the result in assay [3], in [8] and in assay [13] was inactive. For the same compound, the Potency in assay [18] is 54.6 µM (active).
